dFosB act – activators of delta FosB homodimer, primary screen, biochemical, fluorescence polarization, TAMRA-CDK5 oligo, single point. Protein FosB (Mus musculus), P13346. purified delta FosB; percent of positive-control signal above neutral wells. activation, % at 25 µM. actives 0.99% (n = 340,000). AID 493131, 2011;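 active = mean activation above about 17%, with every replicate also reaching it, limit read from the data, passing the limit was not always enough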
SIRT5 block – SIRT5 desuccinylase inhibitors, primary screen, biochemical, fluorescence imaging, single point, set 5. actives 1.1% (n = 330,000). Purified SirT5, succinyl-peptide AMC, trypsin-coupled fluorescence. AID 652115, 2013. inhibition, % at 15 µM; in the data active = inhibition above about 15%
Target sequence (Q9NXA8 whole entry, looked up): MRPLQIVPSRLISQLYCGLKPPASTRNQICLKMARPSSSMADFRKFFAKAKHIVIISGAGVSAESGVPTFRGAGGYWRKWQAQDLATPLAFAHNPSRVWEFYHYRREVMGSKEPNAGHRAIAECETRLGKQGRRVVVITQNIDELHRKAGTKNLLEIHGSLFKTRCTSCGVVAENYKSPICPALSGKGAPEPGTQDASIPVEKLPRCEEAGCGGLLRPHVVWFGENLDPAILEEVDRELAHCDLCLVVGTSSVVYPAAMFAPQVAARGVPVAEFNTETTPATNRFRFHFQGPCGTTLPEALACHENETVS
CDK5 inh – inhibitors of human CDK5/p35 kinase, primary screen, biochemical, single concentration; actives 0.01% (n = 330,000); Recombinant CDK5/p35, ADP-Glo luminescence, 60 min; inhibition, % at 10 µM;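 active = highest replicate inhibition of at least 50% and at least 75% of replicates reaching 50%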;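 note: plate controls were DMSO neutral control for no effect and GW8510 at 10 µM for full effect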
FGF22 binding – binders of human FGF22 protein, primary screen, FGF22 synaptogenesis inhibitor project, biophysical, thermal shift, single point; Fibroblast growth factor 22 (Homo sapiens), Q9HCT0; recombinant FGF22 thermal shift, SYPRO orange fluorescence; percent of sucrose octasulfate shift, DMSO zero; activity (Tm shift, normalised), % at 9.99 µM; actives 1.5% (n = 340,000);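 active = mean Tm shift, scaled 0 neutral to 100 positive control, at about 1.3% or above, every replicate too, limit read from the data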
Target sequence (Q9HCT0 whole entry, looked up): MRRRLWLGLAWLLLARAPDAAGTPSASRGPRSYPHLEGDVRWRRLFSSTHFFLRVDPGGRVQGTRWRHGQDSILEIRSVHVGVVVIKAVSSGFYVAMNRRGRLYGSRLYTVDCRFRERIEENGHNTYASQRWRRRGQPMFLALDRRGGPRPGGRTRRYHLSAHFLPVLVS
PglD DTNB – C. jejuni PglD acetyltransferase inhibitors, primary screen, biochemical, DTNB colorimetric, single point. UDP-N-acetylbacillosamine N-acetyltransferase PglD (Campylobacter jejuni). actives 0.098% (n = 360,000). purified PglD enzyme, DTNB colorimetric CoA detection. inhibition, % at 12.5 µM; in the data active = inhibition above about 16%, passing the limit was not always enough
PvdQ inh – P. aeruginosa PvdQ acylase inhibitors, primary screen, biochemical, fluorescence, plate reader and imaging, single point; PvdQ acylase [Pseudomonas aeruginosa LESB58]; purified PvdQ acylase; inhibition, % at 10 µM; actives 0.063% (n = 340,000); in the data active = inhibition above about 30%, passing the limit was not always enough;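 note: 0% = vehicle neutral wells and 100% = reference inhibitor wells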
* marks the source's active call; other numbers are inactive results; ! = not active in a repeat. Shown are actives, neighbours in structure and some others; about 2.8% of the full set was active somewhere.

COc1ccc(NC(=O)Nc2ccc(CC(=O)O)cc2)cc1 was read as dFosB act 1, SIRT5 block -2, CDK5 inh -3, FGF22 binding 43* and PvdQ inh -6.
For CCOC(=O)C(CC)Sc1ccc2nnc(CCNS(=O)(=O)c3ccccc3)n2n1 (configuration not stated) the results were dFosB act -6, SIRT5 block -3, CDK5 inh 0, FGF22 binding 44* and PvdQ inh 1.
`CC(C(=O)Nc1ccccc1-c1ccccc1)N1CCN(Cc2ccccc2)CC1` (configuration not stated) gave dFosB act -6, SIRT5 block -1, CDK5 inh 0, FGF22 binding 43* and PvdQ inh -4.
Screening C[C@@H]1CN([C@@H](C)CO)C(=O)CCCn2nncc2CO[C@H]1CN(C)Cc1ccc(Cl)c(Cl)c1 returned SIRT5 block 16*!, FGF22 binding 0 and PglD DTNB -1.
For Cc1cc2nnc(SCC(=O)N(C)C3CCS(=O)(=O)C3)n2c2ccccc12 (configuration not stated) the results were dFosB act -4, SIRT5 block 5, CDK5 inh 1, FGF22 binding 43* and PvdQ inh -2.
Cc1cccc2sc(N(CCCN(C)C)C(=O)c3ccc(S(=O)(=O)N4CCc5ccccc5C4)cc3)nc12 was read as dFosB act 62*, SIRT5 block -7, CDK5 inh -2, FGF22 binding 0, PglD DTNB 0 and PvdQ inh -8.
C[C@@H]1CN([C@H](C)CO)C(=O)c2ccccc2-c2ccccc2CO[C@@H]1CN(C)S(=O)(=O)c1ccc(F)cc1 was read as SIRT5 block -6, FGF22 binding 0 and PglD DTNB 3.
C[C@H](CO)N1C[C@H](C)[C@@H](CN(C)S(=O)(=O)c2cn(C)cn2)Oc2ccc(NC(=O)C3CC3)cc2C1=O was read as dFosB act -5, SIRT5 block -3, CDK5 inh 0, FGF22 binding 0, PglD DTNB 3 and PvdQ inh -15.
CCOC(=O)CNC(=O)CSc1nnc(NC(=O)c2ccccc2Cl)s1 was read as dFosB act -5, SIRT5 block -1, CDK5 inh 0, FGF22 binding 43*, PglD DTNB 8 and PvdQ inh -25.
For CO[C@@H]1CN(C)C(=O)c2cc(NC(C)=O)ccc2OC[C@@H](C)N(C(=O)CC2CC2)C[C@H]1C the results were FGF22 binding 0 and PglD DTNB -2.
Screening Cc1ccc2nc(SCc3nc4c(cnn4-c4ccccc4)c(=O)[nH]3)[nH]c2c1 returned dFosB act -2, CDK5 inh 1 and PvdQ inh -11.
Screening COc1ccccc1CN1[C@@H]2Cn3c(ccc(C4=CCCCC4)c3=O)[C@H]1[C@@H](C(=O)N(C)C)[C@@H]2CO returned SIRT5 block -21 and PglD DTNB -2.
`C[C@@H]1CN([C@H](C)CO)C(=O)c2cccc(NC(=O)c3ccc(-c4nccs4)cc3)c2O[C@@H]1CN(C)C(=O)Nc1ccccc1` gave SIRT5 block 6, FGF22 binding 3.2* and PglD DTNB -1.
`CCNC(=O)C1(C)CCCN(C(=O)c2ccccc2Br)C1` (configuration not stated) gave FGF22 binding 43* and PglD DTNB 0.
For COc1ccc(-c2sc3cc4c(cc3c2C#CC2(N)CCCCC2)OCO4)cc1 the results were dFosB act 67*, CDK5 inh 1, FGF22 binding 0, PglD DTNB -5 and PvdQ inh -9.
For O=C(C[C@H]1CC[C@@H]2[C@H](COC[C@H](O)CN2Cc2cccc(-c3ccncc3)c2)O1)N1CCN(c2ccccc2)CC1 the results were SIRT5 block -6, FGF22 binding 0 and PglD DTNB -3.
`CNC[C@H]1Oc2ccc(NC(=O)Nc3cccc4ccccc34)cc2CC(=O)N([C@H](C)CO)C[C@H]1C` gave SIRT5 block 4 and PglD DTNB 1.
`Cc1ccc(N(C(C)C(=O)O)S(=O)(=O)c2c(C)[nH]c(=O)[nH]c2=O)cc1` (configuration not stated) gave dFosB act 16*, CDK5 inh 1, FGF22 binding 0, PglD DTNB -3 and PvdQ inh 0.
Cc1c(Br)c(O)c(Br)c(O)c1/C=N/n1c(-c2ccccc2)n[nH]c1=S was read as dFosB act -1, SIRT5 block 30*, CDK5 inh 4, PglD DTNB -10 and PvdQ inh inconclusive.
For O=[N+]([O-])c1ccc(N2CCSCC2)cc1 the results were dFosB act 8, SIRT5 block 0, CDK5 inh 1, FGF22 binding 0 and PvdQ inh 54*.
C[C@H]1CN([C@@H](C)CO)C(=O)Cc2cc(NC(=O)Cn3cnnn3)ccc2O[C@@H]1CN(C)CC1CCCCC1 was read as SIRT5 block 1 and PglD DTNB -3.
Screening C[C@@H]1CCCCO[C@@H](CN(C)C(=O)Nc2cccc3ccccc23)[C@H](C)CN([C@H](C)CO)C(=O)c2cc(NS(=O)(=O)c3ccccc3)ccc2O1 returned SIRT5 block 14, FGF22 binding 0 and PglD DTNB 1.
For Cc1ccc2nc(-c3ccc(NC(=S)NC4CC(C)(C)NC(C)(C)C4)cc3)sc2c1 the results were dFosB act -65, SIRT5 block -14, CDK5 inh 0, FGF22 binding 43*, PglD DTNB -2 and PvdQ inh -3.
CC(C)CC#Cc1ccc([C@H]2[C@@H](CO)N3C(=O)CN(C(=O)NC4CCCC4)C[C@@H]23)cc1 was read as SIRT5 block 3.
`CCCn1nc(C(=O)OCC(=O)Nc2cccc(OC)c2)c2ccccc2c1=O` gave dFosB act -14, SIRT5 block 0, CDK5 inh 0, FGF22 binding 43* and PvdQ inh -3.
`Cc1sc2nc(CN3CCCC3)nc(N3CCC(C(N)=O)CC3)c2c1C` gave dFosB act 0, CDK5 inh 0 and PvdQ inh 5.
COc1ccc(S(=O)(=O)Nc2ccc3c(c2)C(=O)N([C@@H](C)CO)C[C@H](C)[C@@H](CN(C)S(C)(=O)=O)O3)cc1 was read as SIRT5 block 5, FGF22 binding 0 and PglD DTNB 3.
`Cc1occc1-c1n[nH]c(=S)n1-c1ccccc1` gave dFosB act -7, SIRT5 block 0, CDK5 inh 0, FGF22 binding 0, PglD DTNB 2 and PvdQ inh -18.

Screening data (PubChem)
